Assay results taken from PubChem BioAssay AID1159580 (chemical genetic matrix, 2015).
Several values for one entry are separate records, joined by “and”; a condition that tells them apart may be missing. Identical values can stand only once. Screen size: about 5,500 compounds; about 2,000 (36%) were called active. Not shown: some 18% with an inconclusive outcome. Rule as the data show it: active = normalized growth mostly below about 0.91 (no sharp cut-off); inconclusive = no clear call, values can overlap the other calls; inactive = mostly above about 0.92. The list shows a part of the results.

Assay: chemical genetic growth profiling, strain panel (AID 1159580);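 also: tested at 20 µM; growth read once vehicle control cultures reached saturation at 30 °C; 1 = growth at the plate median or of vehicle wells; lower values mean less growth of the strain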
Conditions: S. cerevisiae deletion strains, growth OD

Measured: normalized growth

COc1ccc(-c2c(O)c3c(OC)c4c(cc3oc2=O)OC(C)(C)C=C4)cc1
inactive: locus YAL013W, strain DEP1, hits give low values 0.959 | locus YAL021C, strain ccr4, hits give low values 0.938 | locus YAL026C, strain drs2, hits give low values 0.952 | locus YAL030W, strain snc1, hits give low values 0.951 | locus YBL061C, strain skt5, hits give low values 0.942 | locus YBR009C, strain hhf1, hits give low values 0.953 | locus YBR021W, strain FUR4, hits give low values 0.946 | locus YBR023C, strain chs3, hits give low values 0.947 | locus YBR171W, strain sec66, hits give low values 0.919 | locus YBR229C, strain ROT2, hits give low values 0.951 | locus YBR231C, strain swc5, hits give low values 0.954 | locus YBR279W, strain paf1, hits give low values 0.972 | locus YCL011C, strain gbp2, hits give low values 0.957 | locus YCL016C, strain dcc1, hits give low values 0.955 | locus YCL029C, strain bik1, hits give low values 0.937 | locus YCL061C, strain MRC1, hits give low values 0.945 | locus YCL069W, strain vba3, hits give low values 0.955 | locus YCR088W, strain abp1, hits give low values 0.947 | locus YDL005C, strain med2, hits give low values 0.966 | locus YDL035C, strain GPR1, hits give low values 1 | locus YDL040C, strain nat1, hits give low values 0.95 | locus YDL074C, strain BRE1, hits give low values 0.967 | locus YDL101C, strain DUN1, hits give low values 0.962 | locus YDL185W, strain tfp1, hits give low values 0.944 | locus YDL192W, strain arf1, hits give low values 0.959 | locus YDR001C, strain nth1, hits give low values 0.948 | locus YDR069C, strain doa4, hits give low values 0.992 | locus YDR101C, strain arx1, hits give low values 0.961 | locus YDR150W, strain NUM1, hits give low values 0.936 | locus YDR159W, strain sac3, hits give low values 1.01 | locus YDR162C, strain NBP2, hits give low values 0.962 | locus YDR195W, strain ref2 0.981 | locus YDR297W, strain sur2, hits give low values 1.02 | locus YDR318W, strain mcm21, hits give low values 0.936 | locus YDR334W, strain swr1, hits give low values 0.955 | locus YDR335W, strain msn5, hits give low values 0.971 | locus YEL003W, strain gim4, hits give low values 0.958 | locus YEL037C, strain rad23, hits give low values 0.962 | locus YEL061C, strain CIN8 (second series), hits give low values 0.957 | locus YER015W, strain faa2, hits give low values 0.975 | locus YER016W, strain bim1, hits give low values 0.951 | locus YER110C, hits give low values 0.949 | locus YER111C, strain swi4, hits give low values 0.969 | locus YER155C, strain BEM2 (second series), hits give low values 0.963 | locus YER155C, strain BEM2, hits give low values 0.956 | locus YER167W, strain BCK2, hits give low values 0.954 | locus YFR010W, strain ubp6, hits give low values 0.967 | locus YGL078C, strain dbp3, hits give low values 0.99 | locus YGL086W, strain mad1, hits give low values 0.949 | locus YGL167C, strain pmr1, hits give low values 0.92 | locus YGL173C, strain kem1, hits give low values 0.958 | locus YGL227W, strain vid30, hits give low values 0.953 | locus YGL240W, strain doc1, hits give low values 0.989 | locus YGL248W, strain PDE1, hits give low values 0.979 | locus YGL253W, strain hxk2, hits give low values 0.949 | locus YGR078C, strain PAC10, hits give low values 0.984 | locus YGR135W, strain pre9, hits give low values 0.931 | locus YGR252W, strain gcn5, hits give low values 0.96 | locus YHR013C, strain ard1, hits give low values 0.959 | locus YHR027C, strain rpn1, hits give low values 0.973 | locus YHR030C, strain SLT2, hits give low values 0.956 and 1 | locus YHR079C, strain IRE1 (second series), hits give low values 0.953 | locus YHR079C, strain IRE1, hits give low values 0.992 | locus YHR094C, strain hxt1, hits give low values 0.939 | locus YHR129C, strain ARP1, hits give low values 0.972 | locus YHR142W, strain chs7, hits give low values 0.925 | locus YHR200W, strain rpn10, hits give low values 0.946 | locus YIL066C, strain RNR3, hits give low values 0.957 | locus YIL073C, strain SPO22, hits give low values 0.919 | locus YIL125W, strain kgd1, hits give low values 0.978 | locus YIR030C, strain dcg1, hits give low values 0.958 | locus YJL092W, strain hpr5, hits give low values 0.946 | locus YJL095W, strain BCK1 (second series), hits give low values 0.954 | locus YJL095W, strain BCK1, hits give low values 0.944 and 0.971 | locus YJL115W, strain asf1, hits give low values 0.962 | locus YJL134W, strain LCB3, hits give low values 0.942 | locus YJL154C, strain vps35, hits give low values 0.958 | locus YJL164C, strain tpk1, hits give low values 0.967 | locus YJL166W, strain qcr8, hits give low values 0.966 | locus YJL187C, strain SWE1 (second series), hits give low values 0.943
active: locus YDR137W, strain rgp1, hits give low values 0.845 | locus YDR388W, hits give low values 0.924 | locus YDR392W, strain spt3, hits give low values 0.725 | locus YDR502C, strain sam2, hits give low values 0.891 | locus YJL129C, strain trk1, hits give low values 0.789 | locus YJL168C, strain set2, hits give low values 0.93
